According to article PMC4336329 (PLoS ONE, 2015):
In all, about 310,000 compounds went through this assay and about 14,000 (4.5%) showed an effect of 50% or more. Effects have a minus sign here. This excerpt belongs to a sample that is enriched for strong results.

What follows are molecules tested against human ether-à-go-go-related gene (hERG) potassium channel (human, UniProt Q12809) (assay: primary screen, population patch clamp on CHO cells stably expressing hERG; higher = less effect of the substance).
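Further: peak tail current of the secondary pulse compared with the same well before compound.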

Sequence of human ether-à-go-go-related gene (hERG) potassium channel (Q12809 whole entry, looked up): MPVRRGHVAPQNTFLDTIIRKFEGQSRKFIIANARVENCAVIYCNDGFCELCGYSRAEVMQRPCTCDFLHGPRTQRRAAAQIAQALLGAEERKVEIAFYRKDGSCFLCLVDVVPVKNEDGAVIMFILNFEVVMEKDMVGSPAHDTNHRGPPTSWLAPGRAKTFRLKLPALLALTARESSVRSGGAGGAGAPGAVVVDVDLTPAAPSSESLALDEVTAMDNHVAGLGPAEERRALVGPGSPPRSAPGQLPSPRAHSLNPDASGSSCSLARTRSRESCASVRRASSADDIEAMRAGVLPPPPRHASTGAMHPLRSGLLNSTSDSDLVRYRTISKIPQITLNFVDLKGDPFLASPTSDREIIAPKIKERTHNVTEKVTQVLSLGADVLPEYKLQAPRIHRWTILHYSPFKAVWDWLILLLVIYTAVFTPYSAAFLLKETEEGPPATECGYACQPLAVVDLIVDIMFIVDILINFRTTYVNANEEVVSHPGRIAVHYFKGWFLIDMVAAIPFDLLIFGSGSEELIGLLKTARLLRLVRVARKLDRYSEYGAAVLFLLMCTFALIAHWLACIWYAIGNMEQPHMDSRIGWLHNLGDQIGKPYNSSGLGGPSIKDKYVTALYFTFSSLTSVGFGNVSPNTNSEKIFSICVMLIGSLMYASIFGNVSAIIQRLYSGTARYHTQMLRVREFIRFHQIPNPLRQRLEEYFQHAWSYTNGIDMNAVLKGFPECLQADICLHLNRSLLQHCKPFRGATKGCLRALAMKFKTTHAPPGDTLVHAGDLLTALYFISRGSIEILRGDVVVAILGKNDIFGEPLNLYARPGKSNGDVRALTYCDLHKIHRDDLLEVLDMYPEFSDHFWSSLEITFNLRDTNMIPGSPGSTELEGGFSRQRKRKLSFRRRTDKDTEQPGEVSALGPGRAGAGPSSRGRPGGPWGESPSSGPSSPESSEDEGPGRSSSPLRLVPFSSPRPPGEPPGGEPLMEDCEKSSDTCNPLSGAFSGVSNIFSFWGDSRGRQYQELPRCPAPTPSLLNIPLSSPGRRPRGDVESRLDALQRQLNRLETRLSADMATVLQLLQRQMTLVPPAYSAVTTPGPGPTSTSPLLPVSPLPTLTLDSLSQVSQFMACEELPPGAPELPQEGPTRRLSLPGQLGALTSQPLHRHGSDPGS

Structure (SMILES) | hERG current change (%, negative = inhibition) at 10uM [%]
CCCCN(CCCNC(=O)CN1C(=O)COc2ccccc21)c1ccccc1 | -26
CC(C)c1ccc(CN2CCN(C(=O)CSc3nnnn3C3CC3)CC2)cc1 | -28.1
CCCn1c(N2CCN(Cc3ccc(Cl)cc3)CC2)nc2ccccc21.Cl | -69.8
CC(Nc1ncnc2ccccc12)c1ccccc1 (stereo not shown) | 5.95
CCCCOCCCNC(=O)Cc1cccs1 | 1.1
Cc1ccc(C(=O)NCC(c2ccco2)N2CCc3ccccc32)cc1 (stereo not shown) | -13
COC1CCCCC1NCCc1ccccc1.O=C(O)C(=O)O (stereo not shown) | -0.725
CCN(CC)CC(=O)N1CCCC(N2CCN(c3cccc(C(F)(F)F)c3)CC2)C1 (stereo not shown) | -10.5
O=C(c1cccc(N2C(=O)c3ccccc3C2=O)c1)N1CCCC(C(F)(F)F)C1 (stereo not shown) | -53.9
CCOC(=O)C1(P(=O)(c2ccc(Cl)cc2)c2ccc(Cl)cc2)CCC1 | -25.2
COc1ccc(CNCC(O)COc2ccc(C(C)(C)c3ccccc3)cc2)cc1.O=C(O)C(=O)O (stereo not shown) | -12.3
COC(=O)c1ccc(NC(=O)C23CC4CC(C2)CC(n2cncn2)(C4)C3)cc1 | -22
Cc1cc2sc3ccccc3c(=O)c2c(C)c1O | 21.6
O=C(NCCC1CCCCN1S(=O)(=O)c1ccccc1)C(=O)Nc1ccc(F)cc1F (stereo not shown) | 2.67
CN1C(C(=O)NCc2ccccc2)CC2Cn3c(nc4ccccc43)C21 (stereo not shown) | -0.69
Cn1c(SCC(=O)c2ccccc2)nnc1-c1ccc(O)cc1 | -11.2
CCN1CCN(c2ccc(NC(=O)c3ccc(F)cc3)cc2Cl)CC1 | -75.6
O=C(c1ccc(-c2ccccc2Cl)o1)N1CCN(c2ccccc2O)CC1 | 8.64
O=C(Nc1cccc(-c2cccc(F)c2)c1)C1CCN(C2CCOCC2)CC1 | -75
NS(=O)(=O)c1cccc(NC(=O)CC2(CC(=O)O)CCCC2)c1 | 33.9
CCN(Cc1ccccc1)S(=O)(=O)c1ccc(C(=O)N(CCCN(C)C)c2nc3c(F)cccc3s2)cc1.Cl | -66.3
Cc1ccc(OCC(=O)N2CCN(C(=O)CCC3CCCC3)CC2)cc1 | -54.3
O=C(CSc1nc2ccccc2s1)NCC1CCCO1 (stereo not shown) | 7.82
O=C(Nc1ccccc1)C(c1ccccc1)c1ccccc1 | 15.1
COc1cccc2c1[C@@H]1CN(CCCCn3c(=O)[nH]c4c(sc5ncc(-c6ccccc6)nc54)c3=O)C[C@@H]1CO2.Cl | -67.6
CCOC(=O)C1CCN(C(=O)CN(c2cccc(C(F)(F)F)c2)S(C)(=O)=O)CC1 | -25.9
CC(C)CC(=O)Nc1ccccc1-c1nnn(CC(=O)N2CCc3ccccc3C2)n1 | -37.3
COCCn1c(SCC(=O)N2CCCC2)nnc1-c1ccco1 | 18.6
